Measurements reported in the supplement of paper PMC12350171.
Counter-ions that a name gives are not always drawn.

Legend:
Test in all cases: growth AUC normalised to DMSO control (median) (fraction of control); higher = less growth inhibition, active = hit call of the paper
Details in all cases: 20 µM;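 active = normalised median growth AUC below 0.1 of DMSO control; inactive = AUC 0.1 or higher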
[1] = tested on: P. vulgatus RND KO
Summary of the method: (§1)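 Strains were passaged twice overnight without oxygen, then grown in mGAM in 96-well plates with each approved-drug library compound at 20 μM and 1% DMSO, starting at OD578 0.01. OD578 was read hourly for 24 h inside an anaerobic incubator. Curves were truncated at entry into stationary phase, and the trapezoidal-rule area under the curve was normalised to same-plate vehicle wells. The value is the median across three biological replicates.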

[2] = tested on: P. vulgatus WT
Summary of the method: as §1

[3] = tested on: S. enterica typhimurium WT
Summary of the method: as §1

[4] = tested on: S. enterica typhimurium tolC KO
Summary of the method: as §1

Measured: growth AUC normalised to DMSO control
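Further: active when median AUC fell below 0.1.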

O=C(O)CNC(=O)c1ccccc1 [Hippuric acid]
inactive: [1] 1.1 | [2] 1.05 | [3] 1.01 | [4] 1.02

COc1ccc(-c2noc(CC(=O)O)c2-c2ccc(OC)cc2)cc1 [Mofezolac]
inactive: [1] 0.999 | [2] 1.03 | [3] 1.01 | [4] 0.998

CC(C)(C)C(=O)C(Oc1ccc(Cl)cc1)n1ccnc1 (stereo not drawn) [Climbazole]
inactive: [1] 0.968 | [2] 0.984 | [3] 0.993 | [4] 0.953

Cc1cccc(C)c1OCC(=O)N[C@@H](Cc1ccccc1)[C@@H](O)C[C@H](Cc1ccccc1)NC(=O)[C@H](C(C)C)N1CCCNC1=O [Lopinavir]
inactive: [1] 1.06 | [2] 1.07 | [3] 1.01 | [4] 1.01

CC(C)c1nc(N(C)S(C)(=O)=O)nc(-c2ccc(F)cc2)c1/C=C/[C@@H](O)C[C@@H](O)CC(=O)O [Rosuvastatin]
inactive: [1] 1.01 | [2] 1.03 | [3] 1.01 | [4] 1.01

C[C@@H](CN1CC(=O)NC(=O)C1)N1CC(=O)NC(=O)C1 [Dexrazoxane hydrochloride]
inactive: [1] 1.01 | [2] 0.988 | [3] 1.01 | [4] 0.989

C/C(=C1\CCOC(=O)S1)N(C=O)Cc1cnc(C)nc1N [Cycotiamine]
inactive: [1] 1.01 | [2] 1.07 | [3] 0.995 | [4] 1

COC(=O)C1=C(C)NC(C)=C(C(=O)OCCN2CCN(C(c3ccccc3)c3ccccc3)CC2)C1c1cccc([N+](=O)[O-])c1 (stereo not drawn) [Manidipine Dihydrochloride]
inactive: [1] 1.03 | [2] 1.02 | [3] 0.999 | [4] 1.02

CC[C@H](C)[C@H](NC(=O)[C@H](Cc1ccc(O)cc1)NC(=O)[C@@H](NC(=O)[C@H](CCCN=C(N)N)NC(=O)[C@@H](N)CC(=O)O)C(C)C)C(=O)N[C@@H](Cc1cnc[nH]1)C(=O)N1CCC[C@H]1C(=O)N[C@@H](Cc1ccccc1)C(=O)O [Angiotensin II (Human) Trifluoroacetic acid salt]
inactive: [1] 1.1 | [2] 1.1 | [3] 0.997 | [4] 1.02

CCN(CC)CCOCCOC(=O)C(CC)(CC)c1ccccc1 [Oxeladin citrate]
inactive: [1] 1 | [2] 0.98 | [3] 0.995 | [4] 0.973

CC(=O)Oc1ccc(C(=C2CCCCC2)c2ccc(OC(C)=O)cc2)cc1 [Cyclofenil]
inactive: [1] 0.903 | [2] 0.904 | [3] 0.997 | [4] 0.972

C[C@@H](O)[C@H]1C(=O)N2C(C(=O)O)=C(S[C@@H]3CN[C@H](CNS(N)(=O)=O)C3)[C@H](C)[C@H]12 [Doripenem monohydrate]
active: [1] 0.00779 | [2] 0.00747 | [3] 0.00575 | [4] 0.00595

COC(=O)N/N=C/c1c[n+]([O-])c2ccccc2[n+]1[O-] [Carbadox]
inactive: [3] 0.558 | [4] 0.591
active: [1] 0.0197 | [2] 0.0112

CC1CC(OC(=O)C(O)c2ccccc2)CC(C)(C)C1 (stereo not drawn) [Cyclandelate]
inactive: [1] 0.983 | [2] 0.975 | [3] 1 | [4] 0.903

CC(C)C(=O)OCC(=O)[C@@]12O[C@H](C3CCCCC3)O[C@@H]1C[C@H]1[C@@H]3CCC4=CC(=O)C=C[C@]4(C)[C@H]3[C@@H](O)C[C@@]12C [Ciclesonide]
inactive: [1] 1.02 | [2] 1.02 | [3] 1.01 | [4] 1.01

C/C(=C\C(=O)OCCCCCCCCC(=O)O)C[C@@H]1OC[C@H](C[C@@H]2O[C@H]2[C@@H](C)[C@H](C)O)[C@@H](O)[C@H]1O [Mupirocin]
inactive: [1] 1 | [2] 1.04 | [3] 0.403
active: [4] 0.0105

Cn1c(=O)cc(N2CCC[C@@H](N)C2)n(Cc2ccccc2C#N)c1=O [Alogliptin benzoate]
inactive: [1] 0.981 | [2] 0.971 | [3] 0.991 | [4] 0.992

CCN(CC)C(=O)C1(c2ccccc2)CC1CN (stereo not drawn) [Milnacipran hydrochloride]
inactive: [1] 1.02 | [2] 1.01 | [3] 0.999 | [4] 1

O=C(Oc1cccc2cccnc12)c1ccccc1 [Benzoxiquine]
inactive: [1] 0.935 | [2] 0.934 | [3] 0.994 | [4] 0.968

CCOC(=O)OC(C)OC1=C(C(=O)Nc2ccccn2)N(C)S(=O)(=O)c2ccccc21 (stereo not drawn) [Ampiroxicam]
inactive: [1] 0.999 | [2] 0.988 | [3] 1 | [4] 0.986

CCc1oc2ccccc2c1C(=O)c1cc(I)c(O)c(I)c1 [Benziodarone]
inactive: [1] 0.647 | [2] 0.606 | [3] 0.999 | [4] 0.815

CCCCC(=O)N(Cc1ccc(-c2ccccc2-c2nnn[nH]2)cc1)[C@H](C(=O)O)C(C)C [Valsartan]
inactive: [1] 1.04 | [2] 1.02 | [3] 1.02 | [4] 1.02

Nc1c(CC(=O)O)cccc1C(=O)c1ccc(Br)cc1 [Bromfenac]
inactive: [1] 1.04 | [2] 1.04 | [3] 1.01 | [4] 0.999

CCNC(=O)CCC/C=C\C[C@@H]1[C@@H](/C=C/[C@@H](O)CCc2ccccc2)[C@H](O)C[C@@H]1O [Bimatoprost]
inactive: [1] 1.03 | [2] 1.04 | [3] 1.01 | [4] 0.99

O=c1[nH]cnc2c1ncn2[C@@H]1O[C@H](CO)[C@@H](O)[C@H]1O [Inosine]
inactive: [1] 1.01 | [2] 1.04 | [3] 0.991 | [4] 1.01

Cc1ccsc1C(=CCCN1CCC[C@@H](C(=O)O)C1)c1sccc1C [Tiagabine hydrochloride]
inactive: [1] 0.999 | [2] 0.984 | [3] 1 | [4] 1

Cc1cc2nc3ccc(=[N+](C)C)cc-3sc2cc1N [Tolonium chloride]
inactive: [1] 0.996 | [2] 1 | [3] 0.981 | [4] 0.987

CCOc1nc2cccc(C(=O)OCc3oc(=O)oc3C)c2n1Cc1ccc(-c2ccccc2-c2noc(=O)[nH]2)cc1 [Azilsartan medoxomil]
inactive: [1] 0.988 | [2] 0.962 | [3] 1 | [4] 0.998

CCCC(CCC)C(=O)O[C@H]1C[C@H]2CC[C@@H](C1)[N+]2(C)C [Anisotropine Methylbromide]
inactive: [1] 1.09 | [2] 1.12 | [3] 0.997 | [4] 0.994

CN(C/C=C/C#CC(C)(C)C)Cc1cccc2ccccc12 [Terbinafine]
inactive: [1] 1.01 | [2] 0.998 | [3] 1.01 | [4] 0.928

COc1cc(Nc2c(C#N)cnc3cc(OCCCN4CCN(C)CC4)c(OC)cc23)c(Cl)cc1Cl [Bosutinib]
inactive: [1] 1 | [2] 0.947 | [3] 1 | [4] 0.98

Cc1ccc2c(Cl)cc(Cl)c(O)c2n1 [Chlorquinaldol]
active: [1] 0.0174 | [2] 0.014
inactive: [3] 0.982 | [4] 0.371
